Measurements from PubChem BioAssay (NCI).
About 83,000 compounds went through this panel and 20% of them were active in at least one assay; those are over-represented in the sample as a whole.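 Values shown are percent growth following 48 h exposure of cells in 96-well plates to a single concentration of compound; below 10 was considered active.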 Values without a mark were called inactive. Active and inactive are the calls of the source.

These molecules were tested on ACHN renal (assay: NCI-60 one-dose screen, 48 h (100 = growth as untreated, 0 = no growth, -100 = all killed)). Conditions: 10 µM unless noted.
Protocol: Growth inhibition of the ACHN human tumor cell line is measured as a screen for anti-cancer activity. Cells are grown in 96 well plates and exposed to the test compound for 48 hours. Compounds are tested at a single concentration, which is 10^-5 M for most compounds. The reported endpoint is percent growth (GI% or GIPRCNT), where numbers from 0 - 100% represent growth inhibition, and numbers from -100% - 0 represent cell death. For example, a value of 40 represents 60% growth inhibition. A value of 0 means no net growth occurred over the course of the experiment. A value of -40 indicates 40% of cells at the beginning of the experiment died by the end of the experiment. A value of -100 means all cells are dead at the end of the experiment.
NCI-60 Human Tumor Cell Lines Screen was performed using the standard one-dose NCI protocol, which is described in more detail at https://dtp.cancer.gov/discovery_development/nci-60/default.htm.
Compounds with GIPRCNT values below 10 were considered active. Activity score was based on GIPRCNT using the following formula: […]
Score is 0 for GIPRCNT values of 100 or above, 50 for GIPRCNT values of 0, and 100 for GIPRCNT values of -100.

In order of falling growth:
1. COc1cc2nc(-c3ccc(C#N)cc3)[nH]c(=O)c2cc1OC  118%
2. CC(C)(C#N)N1CCN(c2ccccc2Cl)CC1  109%
3. C=Cc1cc[n+](CCCCCCCCCCCC)cc1  108%
4. CC(N)C(=O)NNc1n[nH]c(=S)n1N (stereo not given)  108%
5. CC(=O)O[C@]1(C(C)=O)CC[C@H]2[C@@H]3C=C(Cl)C4=CC(=O)CC[C@]4(C)[C@H]3CC[C@@]21C  108%
6. O=C(O)CCCCCCCCCCCCCCC(=O)O  107%
7. O=C(Nc1ccc2cc3ccc(NC(=O)NC4CCCCC4)cc3nc2c1)NC1CCCCC1  100%
8. CCOC(=O)c1c(O)cc(-c2ccccc2)cc1-c1sc(N(C)Cc2ccccc2)nc1Cl  97.2%
9. CC1NC(=S)NC(=O)/C1=C/c1cc(=O)oc2c1ccc1ccccc12 (stereo not given)  95.6%
10. ClCC1(Cn2cnc3c(Cl)nc(Cl)nc32)COC1  94.9%
11. CN(Cc1ccccc1)c1nc(Cl)c(C2CC(c3ccc(Cl)cc3)=Cc3[nH][nH]c(=O)c32)s1 (stereo not given)  93.5%
12. COc1ccccc1N1CCN(C(=O)c2ccc3nc(NC(=O)c4ccc(NCCc5ccccc5)c([N+](=O)[O-])c4)sc3c2)CC1  90.6%
13. O=C1Nc2c(ccc(Cl)c2Cl)/C1=C/c1ccc(O)cc1  87.6%
14. CN(C)c1ccc(-c2c(C#N)c(N)n3nc(N)c(C#N)c3c2C#N)cc1  86.5%
15. COc1cccc(-c2nc3occn3c2-c2ccnc(NCCCNS(=O)(=O)c3cccc(F)c3)n2)c1  84.5%
16. COc1ccc(C(=O)/C=C/c2ccc(OCc3ccccc3)c(OC)c2)cc1OC  79.8%
17. Clc1ccc(C2CC(c3cccc(Nc4ccncc4)c3)=NN2c2ccccc2)cc1 (stereo not given)  78.1%
18. CC1(C)CC[C@]2(C(=O)NCC#CCN3CCOCC3)CC[C@]3(C)C(=CC[C@@H]4[C@@]5(C)Cc6c([nH]c7ccccc67)C(C)(C)[C@@H]5CC[C@]43C)[C@@H]2C1  73.1%
19. CCOC(=O)c1c(C)nc2c(c1N)C(=O)C(=O)N2Cc1ccc(C(F)(F)F)cc1  69.7%
20. COc1cccc(NC(=O)c2cccc(-c3cc(=O)c4c(OC)c(OC)c(OC)cc4o3)c2)c1  62.5%
21. COc1ccc(C(=O)/C=C/c2cn(Cc3ccc(Cl)cc3)c3ccccc23)cc1  62.1%
22. O=C(Cc1ccc(/C=C/C(=O)c2ncc[nH]2)cc1)Nc1ccc(C(F)(F)F)cc1  56%
23. C1=C2CNCC3=Cc4ccc5ccccc5c4OC23Oc2c1ccc1ccccc21  37.2%
24. Cc1ccc(-c2csc(/N=C3\C(=O)Nc4ccccc43)n2)cc1  36.7%
25. c1ccc(-c2nnc(Nc3ccc4c(c3)OCCO4)o2)c(NCc2ccncc2)c1  23.4%
26. COc1cc(OC)c(/C=C/C(=O)c2ccc(Nc3ncnc4ccccc34)cc2)c(OC)c1  22.8%
27. CNC(=O)NCC1OC(n2cnc3c(NC(=O)Nc4ccccc4)ncnc32)C(O[Si](C)(C)C(C)(C)C)C1O[Si](C)(C)C(C)(C)C (stereo not given)  20.5%
28. O=C(CN1CCOCC1)Nc1ccc2ncnc(Nc3ccc(Oc4cccc(C(F)(F)F)c4)c(Cl)c3)c2c1  19%
29. COc1cc(C(=O)c2cnc(-c3ccc4cc[nH]c4c3)[nH]2)cc(OC)c1OC  15.5%
30. Cc1[nH]n(-c2cccc(Cl)c2)c(=O)c1/C=C1\C=Nc2ccc(Br)cc21  11.6%

In the case of Clc1nc(Cl)c2ncn(CCOCCn3cnc4c(Cl)nc(Cl)nc43)c2n1, the growth was -89.1% (active).
Cc1c2c(cc[n+]1Cc1ccccc1)c1ccc(OCc3ccccc3)cc1n2Cc1ccccc1 was tested, and the growth was 8.54% (active).
In the case of COc1ccc(/C=C/c2n[nH]c3ccc(N4CCOC4=O)cc23)cc1, the growth was 6.86% (active).
In the case of C#CC(=O)Nc1cccc(Nc2nc3c(c(NCc4ccccc4)n2)CCCC3)c1, the growth was -93.5% (active).
For CCN(CC)CCCC(C)Nc1cc(-c2cccc(OC(F)(F)F)c2)nc2ccc(N3CCCC3)cc12 (stereo not given), the growth was -19.5% (active).
CCCCCCCC(=O)Nc1nc2[nH]c(CN3CCN(Cc4cccc(I)c4)CC3)c(CN3CCN(Cc4cccc(I)c4)CC3)c2c(=O)[nH]1 was tested, and the growth was -98.9% (active).
With CN1CCN(CCCOc2ccc3ncnc(Nc4ccc(Oc5cccc(C(F)(F)F)c5)c(Cl)c4)c3c2)CC1 the growth was -37.5% (active).
CCCCCCCCOc1ccc(/C=N/Nc2cc(C)nc3ccc(Cl)cc23)cc1 was tested, and the growth was -1.15% (active).
In the case of COc1ccc(CNCCN2C(=O)c3ccc4c5c(ccc(c35)C2=O)C(=O)N(CCNCc2ccc(OC)cc2)C4=O)cc1, the growth was -74.3% (active).

C#Cc1cccc(NC(=O)Nc2cccc(N=C=S)c2)c1 gave a growth of 103% [8.25 µM].
